# Assay outcomes: PubChem, The Scripps Research Institute Molecular Screening Center
# PREPL inhibitor = human PREPL enzyme inhibition; AID 2751; inhibition, % at 5.96 µM; recombinant PREPL, fluorescence polarization activity-based probe; 320,000 tested, 0.68% active; Q4J6C6; in the data active means inhibition above about 43%;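 further: 0% = enzyme with DMSO and 100% = wells lacking enzyme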
# LYPLA2 inh = blocks human lysophospholipase 2, a PME1 counter-screen; O95372; recombinant LYPLA2, FP-Rh probe fluorescence polarization; inhibition, % at 5.9 µM; 320,000 tested, 0.38% active; AID 2177;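 active means inhibition above the screen-wide mean plus 3 SD, limit set per campaign, cut at about 26% in these data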;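 further: 0% = LYPLA2 with DMSO and 100% = wells lacking LYPLA2 enzyme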
# LYPLA1 inh = blocks human lysophospholipase 1, a PME1 counter-screen | O75608 | recombinant LYPLA1, FP-Rh probe fluorescence polarization | inhibition, % at 5.9 µM | 320,000 tested, 0.16% active;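 active means inhibition above the mean of all tested compounds plus 3 SD, set per campaign, cut at about 14% in these data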;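 further: inhibitors block serine hydrolase probe labeling of LYPLA1 so polarization falls; 0% = enzyme with DMSO and 100% = wells lacking LYPLA1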
# Target sequence (O75608 whole entry, looked up): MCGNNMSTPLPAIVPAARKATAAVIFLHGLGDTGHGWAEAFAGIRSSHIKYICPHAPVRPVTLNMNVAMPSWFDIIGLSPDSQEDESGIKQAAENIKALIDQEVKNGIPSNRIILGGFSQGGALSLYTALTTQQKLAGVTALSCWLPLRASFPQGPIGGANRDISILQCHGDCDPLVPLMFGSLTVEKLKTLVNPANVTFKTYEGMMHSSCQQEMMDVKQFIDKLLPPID
# PME-1 inh = PME-1 (human) inhibition. AID 2130. Q9Y570. 320,000 tested, 0.53% active. recombinant PME-1, FP-Rh probe fluorescence polarization. inhibition, % at 5.9 µM;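 active means inhibition above the campaign mean of all compounds plus 3 SD, cut at about 26% in these data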;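 further: competitive labeling of PME-1 active site by serine hydrolase directed probe; 0% = PME-1 with DMSO and 100% = wells lacking PME-1 enzyme; inhibitors block probe labeling so polarization falls and inhibition rises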
# Target sequence (Q9Y570 whole entry, looked up): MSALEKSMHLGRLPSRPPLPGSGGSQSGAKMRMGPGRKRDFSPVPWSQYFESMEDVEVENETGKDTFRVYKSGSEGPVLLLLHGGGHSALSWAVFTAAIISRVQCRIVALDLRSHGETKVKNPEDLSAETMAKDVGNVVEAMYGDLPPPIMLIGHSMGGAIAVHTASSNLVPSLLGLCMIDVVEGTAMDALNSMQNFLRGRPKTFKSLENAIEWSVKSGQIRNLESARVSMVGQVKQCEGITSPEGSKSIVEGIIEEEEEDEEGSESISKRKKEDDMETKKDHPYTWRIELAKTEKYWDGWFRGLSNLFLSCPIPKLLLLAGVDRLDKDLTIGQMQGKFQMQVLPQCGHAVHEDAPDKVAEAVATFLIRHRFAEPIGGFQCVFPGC
# Fam108B counter = blocks mouse Fam108B hydrolase in RBBP9 counter-screen. recombinant Fam108B, FP-Rh probe fluorescence polarization. inhibition, % at 9.51 µM. 300,000 tested, 0.33% active. AID 1947;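 active means inhibition above the screen mean inhibition plus 3 SD, computed separately per campaign, cut at about 18% in these data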;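 further: inhibitors lower polarization as less probe binds the enzyme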
# Fam108b inh conf = confirmation of mouse Fam108b serine hydrolase inhibitors | shares compounds with Fam108B counter | recombinant Fam108b, FP-Rh probe fluorescence polarization | inhibition, % at 9.51 µM | 930 tested, 44% active | AID 1978;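 active means inhibition above a limit from the primary screen, the mean over all compounds plus 3 SD, cut at about 19% in these data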;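 further: 0% = median of active Fam108b wells and 100% = catalytically dead S170A mutant; inhibitors free the probe so polarization falls as inhibition rises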
# Fam108b ABPP HTS = inhibits mouse Fam108b in gel-based ABPP. shares compounds with Fam108B counter. recombinant Fam108b, fluorophosphonate probe. inhibition, % at 20 µM. 260 tested, 44% active; in the data active means inhibition above about 40%
# Starred values were filed as active, the others as inactive; / = no result shown. In the library only some 1.3% were active in any assay of this set; here they are far more common.
SMILES,PREPL inhibitor,LYPLA2 inh,LYPLA1 inh,PME-1 inh,Fam108B counter,Fam108b inh conf,others
Cc1nn(-c2ccccc2)c(Cl)c1C=NNc1ccc(S(=O)(=O)Nc2ccccc2C(=O)O)cc1[N+](=O)[O-],/,/,/,/,/,/,Fam108b ABPP HTS=0.0
Cc1cc(S(=O)(=O)Nc2ccc(C(=O)NCc3ccncc3)cc2)ccc1F,-2.1,-6.0,-0.8,6.7,1.3,/,
CN(C)S(=O)(=O)c1cccc(NC(=O)c2c[nH]c3ccccc23)c1,19.8,-34.1,-14.7,-14.6,125.7*,-18.5,
CN(Cc1ccccc1)C(=O)c1ccc(NC(=O)C2CCN(C(=O)OC(C)(C)C)CC2)cc1,5.6,/,/,/,/,/,
O=[N+]([O-])c1ccc(O)c(/C=N/NC(=S)Nc2ccc(Cl)cc2Cl)c1,7.0,-1.4,5.3,10.3,42.6*,48.5*,
CCc1ccc(S(=O)(=O)N=C2C=C(Sc3ncn[nH]3)C(=O)c3ccccc32)cc1,/,/,/,/,/,/,Fam108b ABPP HTS=60.0*
O=c1[nH]n2c(=O)c3c([nH]c2c1N=Nc1cccc(Cl)c1)CCC3,26.8,4.5,7.7,56.2*,20.8*,14.8,
Cc1ccnc(N=Cc2nc(-c3ccccc3Br)oc2O)c1,3.2,9.6,5.2,-7.1,22.3*,80.3*,Fam108b ABPP HTS=75.0*
O=C(CN1CCN(c2ccccc2)CC1)Nc1ccc(-n2cnnn2)cc1,0.0,4.0,1.2,-2.6,-2.7,/,
CC(/C=N/NC(=O)CSc1ccccn1)=C\c1ccc(C(C)C)cc1,-5.1,19.6,-3.1,-8.8,-1.3,/,
COc1ccc(NC(=O)CO/N=C2\CCCc3nonc32)cc1,12.9,-1.5,-1.7,-3.4,0.2,/,
Cc1cccc(C(=O)NCC(=O)N2CCN(S(=O)(=O)c3cc(C)ccc3C)CC2)c1,20.8,3.6,2.0,3.0,0.6,/,
COc1ccc2nc(-c3ccco3)c(-c3ccco3)nc2c1,26.1,4.2,-3.0,-1.2,21.4*,53.7*,Fam108b ABPP HTS=35.0
CCOc1ccc(N2CC(C(=O)NNC(=O)c3ccc(Br)cc3)CC2=O)cc1 (configuration not stated),12.8,12.6,1.0,3.4,9.9,/,
CCOC(=O)N1CCN(C(=O)c2cc(COc3cccc(C(F)(F)F)c3)on2)CC1,17.3,3.6,1.0,4.3,5.2,/,
O=C(CCCSc1ccccc1)Nc1nc(-c2ccco2)c(-c2ccco2)s1,27.4,6.8,-9.8,33.0*,47.2*,32.2*,Fam108b ABPP HTS=75.0*
Nc1ccc(C(=O)N/N=C\c2cc(N=Nc3cccc4ccccc34)ccc2O)cc1,14.0,7.2,-5.1,39.7*,20.8*,17.5,
O=C(CCl)Nc1nc(-c2ccco2)c(-c2ccco2)s1,13.9,-1.2,-3.7,-7.2,18.8*,7.5,
COc1ccc(Nc2nc(-c3ccccc3O)nc3ccccc23)cc1,10.6,-4.2,-17.0,16.9,25.4*,-19.7,
O=C1[C@@H]2Cc3c([nH]c4ccccc34)C(c3ccccc3)N2C(=O)CN1C1CC1 (some centres not stated),23.1,1.2,-4.0,27.0*,19.5*,5.6,
O=C(N/N=C/c1ccc(-c2ccccc2[N+](=O)[O-])o1)c1cccnc1,11.5,6.0,3.5,4.4,3.7,/,
CC(C)c1ccc(NC(=O)CN2C(=O)NC(C)(C3CC3)C2=O)cc1 (configuration not stated),0.7,-0.7,-4.1,3.7,/,/,
CSCCC1NC(=O)N(CC(=O)Nc2ccc3c(c2)OCCO3)C1=O (configuration not stated),4.6,/,/,/,/,/,
Cc1ccc(NS(=O)(=O)c2coc(C(N)=O)c2)cc1F,-1.2,0.7,0.7,-0.9,0.9,/,
O=C1c2ccccc2C(=O)N1OS(=O)(=O)c1ccccc1,5.7,-2.8,-1.9,-2.3,28.7*,-18.1,
SMILES,PREPL inhibitor,LYPLA2 inh,LYPLA1 inh,PME-1 inh,Fam108B counter,Fam108b inh conf,others
O=[N+]([O-])c1cc(Br)c(O)c(C=NNc2nnnn2-c2cccc3ccccc23)c1,/,/,/,/,/,/,Fam108b ABPP HTS=0.0
Fc1ccc2nc(Nc3nc4cc5c(cc4s3)OCCO5)sc2c1,27.8,8.5,-0.9,72.3*,21.3*,12.0,
O=C(Nc1ccc(Cl)cc1)c1cc2c(cc1O)[nH]c1ccccc12,10.2,-2.8,-10.6,-48.4,24.6*,-98.2,
c1coc(-c2nc(-c3ccco3)c(-c3ccco3)nc2-c2ccco2)c1,70.9*,-0.9,-15.4,4.1,71.4*,9.6,
Cc1ccc(N2C(=O)c3ccc(C(=O)N4CCN(c5ccc(C)c(C)c5)CC4)cc3C2=O)cc1,4.8,4.6,3.0,3.5,-1.5,/,
O=C(N/N=C/c1ccc(O)cc1)c1cccc(N/N=C/c2ccc(O)cc2)c1,22.1,-0.8,-13.6,30.8*,55.6*,47.6*,
COc1cccc(N2CCN(S(=O)(=O)c3ccc4nc(-c5ccccc5)[nH]c4c3)CC2)c1,-4.9,-67.0,-11.7,13.2,20.9*,-12.1,
CC(=O)Nc1ccc(NC2=CC(=NS(=O)(=O)c3cccs3)c3ccccc3C2=O)cc1,/,/,/,/,/,/,Fam108b ABPP HTS=20.0
CCN(CC)S(=O)(=O)c1ccc(OC)c(NC(=O)C(Cc2ccccc2)N2C(=O)c3ccccc3C2=O)c1 (configuration not stated),-12.5,-3.6,-12.2,1.9,-9.2,/,
Cc1cc[n+](CC(=O)c2ccc3c(c2)OCCO3)cc1,7.0,-2.5,2.0,4.3,5.0,/,
O=C(NC1CCCCC1)c1sc(=S)n2c1[nH]c(=O)c1ccccc12,30.1,5.1,2.2,20.4,35.4*,32.2*,Fam108b ABPP HTS=85.0*
COc1ccc(OC2CCN(S(=O)(=O)c3ccc(C(C)=O)cc3)CC2)cc1,-14.0,16.6,9.2,4.8,3.6,/,
CC1(c2nnc(-c3ccncc3)o2)CC(c2cccc(Cl)c2)=NO1 (configuration not stated),-3.8,3.2,1.3,-5.4,0.0,/,
N#Cc1c(-c2ccccc2)ccnc1N1CCOCC1,-0.5,3.3,1.9,3.7,2.0,/,
O=C1CCC([N+](=O)[O-])C(c2ccc(C(F)(F)F)cc2)N1 (configuration not stated),7.6,2.0,0.2,-2.2,-4.3,/,
Cc1cc(NS(=O)(=O)c2ccc(Nc3nc(-c4ccc(O)cc4)cs3)cc2)no1,13.8,5.1,6.7,2.9,25.8*,-70.3,
O=C1[C@@H]2Cc3c([nH]c4ccccc34)C(c3ccc([N+](=O)[O-])cc3)N2C(=O)CN1C1CC1 (some centres not stated),6.3,0.6,3.5,4.6,-0.1,/,
O=C(Nc1ccc2c(c1)OCCO2)c1cnn(-c2ccccc2)n1,27.6,-3.6,-4.7,-8.9,/,/,
O=C(O)c1ccc2c(c1)C(=O)N(N1C(=O)c3ccccc3C1=O)C2=O,1.2,2.4,0.4,-3.5,0.4,/,
Cc1ccc(OCC(=O)N/N=C/c2cc([N+](=O)[O-])ccc2N2CCCCC2)cc1,2.1,4.8,3.9,6.8,-3.5,/,
Cn1c2ccccc2c2cc(/C=N/NC(=O)c3cc(O)ccc3O)ccc21,30.5,3.0,-7.3,50.3*,45.6*,40.4*,
CCOc1ccc2[nH]c(C(=O)N/N=C/c3cc(OC)c(OC)c(OC)c3)cc2c1,30.0,-9.4,-8.8,15.7,28.5*,-5.9,
COc1ccc(C2C3=C(CCCC3=O)NC3=C2C(=O)c2ccccc23)cc1 (configuration not stated),14.1,3.8,0.4,10.0,19.9*,26.4*,
